# Laboratory results taken from PubChem BioAssay (EPA / NIEHS).
# Calls of active or inactive are those of the source. Rule for the calls: active = hit-call score of the fitted dose curve at least 0.9, where 1 is the maximum; inactive = score below 0.9.
# Read-out: DNA damage-inducible transcript 3 (DDIT3), DDIT3 (gene 1649)
# Assay: LTEA_HepaRG_DDIT3: Life Technologies and Expression Analysis (LTEA) Assay for DNA damage-inducible transcript 3 (DDIT3) using HepaRG (AID 2283488)
# Conditions: mRNA level, 48 h; actives raise or lower the signal
# In short: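 Changes in DDIT3 transcript, in either direction relative to 0.5% DMSO vehicle, were quantified by TaqMan qRT-PCR after 48 h chemical exposure of HepaRG cells at 8 concentrations, maximum 100 uM.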
SMILES,outcome,AC50
CCCCOC(=O)c1ccc(O)cc1,inactive,
O=c1ccc2ccccc2o1,inactive,
CC(C)(c1cc(Br)c(O)c(Br)c1)c1cc(Br)c(O)c(Br)c1,inactive,
CCOC(=O)O[C@H](C)OC(=O)c1ccc2c(c1)cc(C(=O)NC1CCN(C(C)C)CC1)n2Cc1cc(-c2ccc(Cl)s2)on1,inactive,
CC1(C)NC(=O)N(c2ccc([N+](=O)[O-])c(C(F)(F)F)c2)C1=O,,75.7 µM (active)
C[C@]12CC[C@@H]3c4ccc(O)cc4CC[C@H]3[C@@H]1CCC2=O,,64.5 µM (active)
Cc1occc1C(=O)Nc1ccc(C(=O)N2CCC(F)(F)/C(=C\C(=O)N3CCC(N4CCCCC4)CC3)c3ccccc32)cc1,,42.3 µM (active)
COc1ccc2cc(S(=O)(=O)N[C@H](CC(=O)N[C@H](Cc3ccc(CN4[C@H](C)CCC[C@@H]4C)cc3)C(=O)N(C)C(C)C)c3ccc4c(c3)OCO4)ccc2c1,,20.4 µM (active)
CCCCCCCC[Si](OCC)(OCC)OCC,inactive,
O=C(O)c1ccccc1C(=O)OCc1ccccc1,inactive,
Cc1oc2c(NC(=O)c3c(Cl)cccc3Cl)cccc2c1C(C)(C)O,,33.2 µM (active)
Cc1ccc(C(C)C)cc1,inactive,
O=CCCCC=O,inactive,
CC(=O)N1CCN(c2ccc(OC[C@H]3CO[C@](Cn4ccnc4)(c4ccc(Cl)cc4Cl)O3)cc2)CC1,,12.9 µM (active)
CC(C)(C)c1csc(-c2cc3cc(OCc4ccccc4CC(=O)O)ccc3o2)n1,,22.7 µM (active)
CCN(Cc1cccc(S(=O)(=O)O)c1)c1ccc(C(=C2C=CC(=[N+](CC)Cc3cccc(S(=O)(=O)O)c3)C=C2)c2ccccc2S(=O)(=O)[O-])cc1,inactive,
O=C(O)Cn1c(=O)n(Cc2ccc(Br)cc2F)c(=O)c2ccc(Cl)cc21,inactive,
CN(C)c1ccc(C(=C2C=CC(=[N+](C)C)C=C2)c2ccc(N(C)C)cc2)cc1,,1.38 µM (active)
CC/C(=C(/CC)c1ccc(O)cc1)c1ccc(O)cc1,,67.6 µM (active)

SMILES,outcome,AC50
CCCOC(=O)c1cc(O)c(O)c(O)c1,inactive,
O=C(Nc1ccc(Cl)cc1)Nc1ccc(Cl)c(Cl)c1,,26.6 µM (active)
c1ccc2ccccc2c1,inactive,
CO[C@H]1/C=C/O[C@@]2(C)Oc3c(C)c(O)c4c(O)c(c(/C=N/N5CCN(C)CC5)c(O)c4c3C2=O)NC(=O)/C(C)=C\C=C\[C@H](C)[C@H](O)[C@@H](C)[C@@H](O)[C@@H](C)[C@H](OC(C)=O)[C@@H]1C,inactive,
CC(C)(C)c1cc(/C=C2\SC(N)=NC2=O)cc(C(C)(C)C)c1O,,22.8 µM (active)
C[C@]12CC[C@@H]3c4ccc(O)cc4CC[C@H]3[C@@H]1CC[C@H]2O,inactive,
Cc1cc2c(cc1C(F)(F)F)N(C(=O)Nc1ccc(Oc3cccnc3C)nc1)CC2,inactive,
Clc1ccccc1C(c1ccccc1)(c1ccccc1)n1ccnc1,,86.5 µM (active)
CCCCCCCCCCCO,inactive,
CN1C(=O)N(c2ccccc2Br)Cc2cnc(Nc3ccc4c(c3)OCC(CO)O4)nc21 (stereo not given),,40.5 µM (active)
Cc1c2ccccc2c(C)c2c1ccc1ccccc12,,33.9 µM (active)
CC(C)(O)c1ccc(CNC(=O)c2cccnc2Oc2ccc3nonc3c2)cc1,inactive,
COc1cc(C(=O)NC2CCN(C)CC2)ccc1Nc1ncc2c(n1)N(C1CCCC1)CC(F)(F)C(=O)N2C,,83 µM (active)
Cc1cn([C@H]2C[C@H](N=[N+]=[N-])[C@@H](CO)O2)c(=O)[nH]c1=O,inactive,
CCCCOC(=O)CC(CC(=O)OCCCC)(OC(C)=O)C(=O)OCCCC,inactive,
CN(C)C(=O)C1(N2CCCCC2)CCN(CC[C@@]2(c3ccc(Cl)c(Cl)c3)CN(C(=O)c3ccccc3)CCO2)CC1,,17.5 µM (active)
CCCCCc1ccc(N)cc1,inactive,
CCO[Si](CCCNC(N)=O)(OCC)OCC,inactive,
O=C1c2ccccc2C(=O)N1CCc1noc(-c2ccc(CN3CCCCCC3)s2)n1,inactive,

# Read-out: Pro-epidermal growth factor (Homo sapiens) (UniProt P01133)
# Assay: LTEA_HepaRG_EGF: Life Technologies and Expression Analysis (LTEA) Assay for Epidermal growth factor (EGF) using HepaRG (AID 2283489)
# Conditions: mRNA level, 48 h; actives raise or lower the signal
# In short: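 HepaRG, 48 h dosing, 100 uM top, half-log x8, 0.5% DMSO. Readout: TaqMan qRT-PCR (Fluidigm array), housekeeping-normalized. Gain or loss of signal fit vs DMSO.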
SMILES,AC50,outcome
C[C@]12CC[C@@H]3c4ccc(O)cc4CC[C@H]3[C@@H]1CCC2=O,22.4 µM (active),
O=C(Nc1ccc(Cl)cc1)Nc1ccc(Cl)c(Cl)c1,50 µM (active),
Cc1cc2c(cc1C(F)(F)F)N(C(=O)Nc1ccc(Oc3cccnc3C)nc1)CC2,,inactive

# Read-out: Early growth response protein 1 (EGR1) transcription factor, EGR1 (gene 1958)
# Assay: LTEA_HepaRG_EGR1: Life Technologies and Expression Analysis (LTEA) Assay for Early growth response protein 1 (EGR1) transcription factor using HepaRG (AID 2283490)
# Conditions: mRNA level, 48 h; actives raise or lower the signal
# In short: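 Differentiated human HepaRG cells in serum-free induction medium were exposed in duplicate for 48 h to eight concentrations (top 100 uM, half-log steps) in 0.5% DMSO. EGR1 mRNA was quantified by qRT-PCR, normalized to ACTB, GAPDH and POLR2A, and fitted bidirectionally versus DMSO.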
SMILES,outcome,AC50
CC1(C)NC(=O)N(c2ccc([N+](=O)[O-])c(C(F)(F)F)c2)C1=O,inactive,
Cc1occc1C(=O)Nc1ccc(C(=O)N2CCC(F)(F)/C(=C\C(=O)N3CCC(N4CCCCC4)CC3)c3ccccc32)cc1,inactive,
COc1ccc2cc(S(=O)(=O)N[C@H](CC(=O)N[C@H](Cc3ccc(CN4[C@H](C)CCC[C@@H]4C)cc3)C(=O)N(C)C(C)C)c3ccc4c(c3)OCO4)ccc2c1,,33.3 µM (active)
O=CCCCC=O,inactive,
CCCOC(=O)c1cc(O)c(O)c(O)c1,inactive,
O=C(Nc1ccc(Cl)cc1)Nc1ccc(Cl)c(Cl)c1,,12.6 µM (active)
CO[C@H]1/C=C/O[C@@]2(C)Oc3c(C)c(O)c4c(O)c(c(/C=N/N5CCN(C)CC5)c(O)c4c3C2=O)NC(=O)/C(C)=C\C=C\[C@H](C)[C@H](O)[C@@H](C)[C@@H](O)[C@@H](C)[C@H](OC(C)=O)[C@@H]1C,inactive,
CC(C)(C)c1cc(/C=C2\SC(N)=NC2=O)cc(C(C)(C)C)c1O,,50 µM (active)
Clc1ccccc1C(c1ccccc1)(c1ccccc1)n1ccnc1,,71.5 µM (active)
CN1C(=O)N(c2ccccc2Br)Cc2cnc(Nc3ccc4c(c3)OCC(CO)O4)nc21 (stereo not given),,24 µM (active)
CC(C)(O)c1ccc(CNC(=O)c2cccnc2Oc2ccc3nonc3c2)cc1,inactive,
Cc1cn([C@H]2C[C@H](N=[N+]=[N-])[C@@H](CO)O2)c(=O)[nH]c1=O,inactive,
CCCCCc1ccc(N)cc1,inactive,
CCO[Si](CCCNC(N)=O)(OCC)OCC,inactive,
